Bioassay records: PubChem BioAssay, National Center for Advancing Translational Sciences (NCATS)
Most compounds without a hit are left out; they make up all but 15% or so of the library.
12-LOX inh – Primary qHTS assay for inhibitors of human arachidonate 12S-lipoxygenase (ALOX12): Round 2. Polyunsaturated fatty acid lipoxygenase ALOX12 (Homo sapiens), P18054. purified 12hLO, xylenol orange hydroperoxide absorbance. Potency, µM (highest dose often 108 µM), actives largely listed as inhibitors. actives 1.1% (n = 580,000)
Target sequence (P18054 whole entry, looked up): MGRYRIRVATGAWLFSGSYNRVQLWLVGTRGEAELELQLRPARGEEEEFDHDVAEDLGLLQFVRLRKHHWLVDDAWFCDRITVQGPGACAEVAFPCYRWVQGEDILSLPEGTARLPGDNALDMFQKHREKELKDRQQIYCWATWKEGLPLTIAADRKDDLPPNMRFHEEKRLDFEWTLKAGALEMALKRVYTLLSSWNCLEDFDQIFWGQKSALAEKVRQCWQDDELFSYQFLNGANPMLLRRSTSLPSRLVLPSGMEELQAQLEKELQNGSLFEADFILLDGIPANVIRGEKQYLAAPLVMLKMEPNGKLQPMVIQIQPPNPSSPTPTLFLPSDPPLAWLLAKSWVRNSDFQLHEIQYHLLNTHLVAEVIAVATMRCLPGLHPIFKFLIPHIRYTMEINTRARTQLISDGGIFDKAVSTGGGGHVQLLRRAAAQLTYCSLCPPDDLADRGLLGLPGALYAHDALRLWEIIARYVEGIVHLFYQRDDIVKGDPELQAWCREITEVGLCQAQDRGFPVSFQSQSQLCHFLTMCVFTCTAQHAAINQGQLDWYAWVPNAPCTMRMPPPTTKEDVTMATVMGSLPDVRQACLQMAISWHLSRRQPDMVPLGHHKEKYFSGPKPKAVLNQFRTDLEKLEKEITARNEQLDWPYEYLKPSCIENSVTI
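Hydroperoxide product was detected by ferrous iron/xylenol orange as the 573 to 405 nm absorbance ratio. Arachidonic acid at 40 uM (final) was turned over for 30 min at room temperature by 150 nM human 12hLO, pH 7.0 Hepes buffer, after 15 min compound preincubation.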
TDP1 cell noCPT – qHTS for Inhibitors of human tyrosyl-DNA phosphodiesterase 1 (TDP1): qHTS in cells in absence of CPT | DT40 Tdp1-/- hTDP1 cells, no CPT, ATP luminescence, 48 h | Potency, µM (series often up to 46.2 µM), hits mostly inhibitors | actives 15% (n = 420,000); further: nearly all actives have a fitted effect of over 55% in size
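Compound effects on proliferation are scored in DT40 Tdp1-/-;hTDP1 cells in the absence of CPT. ATP levels (CellTiter-Glo luminescence) are recorded after a ≥48 hr, 37 °C incubation.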
Gal4-VP16 FLuc – VP16 counterscreen qHTS for inhibitors of ROR gamma transcriptional activity; Drosophila S2 Gal4-VP16 UAS-luciferase, luminescence, 20 h; Potency, µM (series often up to 53.6 µM), usual class: inhibitors; actives 3.5% (n = 310,000); AID 2546, 2010;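 further: Gal4-VP16 expression switched on by copper sulfate through the metallothionein promoter; nearly all actives have a fitted effect of over 50% in size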
ELG1 DNA repair – qHTS screen for small molecules that inhibit ELG1-dependent DNA repair in human embryonic kidney (HEK293T) cells expressing luciferase-tagged ELG1; actives 2.3% (n = 330,000); Potency, µM (titrated, usually from 46.1 µM), usual class: inhibitors; HEK293T ELG1-luciferase reporter, luminescence, 16 h; DNA damage induced by 5-fluorouridine; further: nearly all actives have a fitted effect of over 55% in size
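HEK293T cells expressing luciferase-tagged ELG1 (2,000/well) received 5-Fluorouridine plus compound or DMSO for 16 hr at 37 °C. Luciferase was read by ONE-Glo luminescence after 30 min at room temperature.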
RORgamma inh – qHTS for inhibitors of ROR gamma transcriptional activity; Drosophila S2 Gal4-RORgamma UAS-luciferase reporter, 20 h; Potency, µM (titrated, usually from 53.6 µM), most hits filed as inhibitors; actives 5.4% (n = 310,000); AID 2551, 2010; further: nearly all actives have a fitted effect of over 60% in size
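Stable Schneider cell line, Gal4 DNA-binding domain fused to ROR gamma, UAS-luciferase. Cmpd 1 hr RT → CuSO4 700 uM final → 20 hr RT → luciferase reagent 10 min → luminescence.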
TDP1 cell CPT – qHTS for Inhibitors of human tyrosyl-DNA phosphodiesterase 1 (TDP1): qHTS in cells in presence of CPT; chicken DT40 Tdp1-/-;hTDP1 cells + 20 nM CPT, ATP luminescence, 48 h; Potency, µM (titrated, usually from 46.2 µM), usual class: inhibitors; actives 12% (n = 420,000); AID 686979, 2013; further: nearly all actives have a fitted effect of over 55% in size
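Chicken DT40 Tdp1-/- cells stably complemented with human TDP1 were seeded at 400 cells/well in medium containing 20 nM camptothecin, exposed to pin-transferred compounds, and grown at 37 °C for at least 48 hr. Viability was read as ATP luminescence.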
Hits are given with their value. The call rests on the fitted dose curve; in most records, active means well fitted curve in the direction sought with a large enough effect; inconclusive means small, poorly fitted or top-dose-only effect, or another doubt; inactive means no such curve, though single readings can be large; an effect the other way counts as inactive or inconclusive.

CCOCCCNC(=O)c1ccc(Cn2c(=O)c3cccn3c3cccnc32)cc1 was read as 12-LOX inh inactive, TDP1 cell noCPT inconclusive and TDP1 cell CPT inconclusive.
For CCOc1ccc(NC(=O)CN(C)C(=O)c2cc(-c3ccco3)nc3ccccc23)cc1OCC the results were 12-LOX inh inconclusive, TDP1 cell noCPT 18µM and TDP1 cell CPT 18µM.
Screening Cc1c(C#N)c2ccccc2n1CC(=O)NC1CCOC2(CCOCC2)C1 (stereo not drawn) returned 12-LOX inh inactive.
Cc1nn(-c2ccccc2)c(N)c1N=O was read as 12-LOX inh inactive, TDP1 cell noCPT inactive, Gal4-VP16 FLuc inactive, ELG1 DNA repair inactive, RORgamma inh inactive and TDP1 cell CPT inactive.
Screening CC(C)N(C(=O)[C@H]1C[C@H](CC(=O)NCC23CC4CC(CC(C4)C2)C3)C(=O)N2CCc3c([nH]c4ccc(Cl)cc34)[C@]12C)C(C)C returned 12-LOX inh inactive, TDP1 cell noCPT 13µM, ELG1 DNA repair inconclusive and TDP1 cell CPT 18µM.
Screening CCOCCn1c(=O)[nH]c2cc(C(=O)NCc3nnc(C)o3)ccc21 returned 12-LOX inh inactive.
`CCC(C)(C)NC(=O)c1cc([N+](=O)[O-])ccc1N1CCOCC1` gave 12-LOX inh inactive, TDP1 cell noCPT inactive, Gal4-VP16 FLuc inactive, ELG1 DNA repair inactive, RORgamma inh inactive and TDP1 cell CPT inactive.
O=C(Nc1ccc(Cl)c(-c2nc3ncccc3o2)c1)c1ccco1 was read as 12-LOX inh inactive.
Screening Cn1nc(-c2nncn2CC2CC2)c2c1CCN(C(=O)Cc1c[nH]c3ccccc13)C2 returned 12-LOX inh inactive.
For COc1cccc(N2CCN(C(=O)Cn3ncc4c3-c3ccccc3OC4)CC2)c1 the results were 12-LOX inh inactive, TDP1 cell noCPT 23µM and TDP1 cell CPT inactive.
`COc1ccc(C)cc1N(CC(=O)Nc1cccnc1)S(=O)(=O)c1ccc(C)cc1` gave 12-LOX inh inactive, TDP1 cell noCPT inconclusive, Gal4-VP16 FLuc inactive, ELG1 DNA repair inactive, RORgamma inh inactive and TDP1 cell CPT inconclusive.
Screening Cc1cc(Oc2nc3ccccn3c(=O)c2/C=C(\C#N)C(=O)NC2CCS(=O)(=O)C2)ccc1Cl (stereo not drawn) returned 12-LOX inh inconclusive, TDP1 cell noCPT 16µM, Gal4-VP16 FLuc inactive, ELG1 DNA repair inactive, RORgamma inh inactive and TDP1 cell CPT inactive.
`COc1ccccc1C(NC(=O)C1CCN(CCc2ccc(Br)cc2)CC1)c1ccccn1` (stereo not drawn) gave 12-LOX inh 40µM, TDP1 cell noCPT inconclusive and TDP1 cell CPT inconclusive.
`O=C(Cn1nc2c(cc1=O)CCCC2)Nc1ccc(C(F)(F)F)cc1` gave 12-LOX inh inactive.
Screening CC(C)CC(=O)NCCNC(=O)c1cc2ccccc2n1C returned 12-LOX inh inactive.
`CC(C)CC(=O)Nc1c(C(=O)N2CCN(c3ccccc3)CC2)oc2ccccc12` gave 12-LOX inh inactive, TDP1 cell noCPT 20.6µM and TDP1 cell CPT 14.6µM.
`CC(=NNC(=S)N1CCCCC1)c1cccc(C)n1` gave 12-LOX inh inactive, TDP1 cell noCPT 0.018µM and TDP1 cell CPT 0.0092µM.
`S=C(NCCc1ccccc1)N1CCC2CC1c1c(Cl)cccc12` (stereo not drawn) gave 12-LOX inh inconclusive, TDP1 cell noCPT 16µM and TDP1 cell CPT inconclusive.
`CCOC(=O)C(NC(=O)CCl)(Nc1sc(C)c(CC)c1C#N)C(F)(F)F` (stereo not drawn) gave 12-LOX inh inactive, TDP1 cell noCPT 6.5µM, Gal4-VP16 FLuc inactive, ELG1 DNA repair inactive, RORgamma inh inactive and TDP1 cell CPT inconclusive.
Screening COc1ccc(-c2nc(CSC(C)C(=O)Nc3ccccc3)co2)cc1 (stereo not drawn) returned 12-LOX inh inactive.
Screening Cc1ccsc1C(=O)Nc1ccccc1N1CCCC1 returned 12-LOX inh inconclusive, TDP1 cell noCPT 13µM, ELG1 DNA repair inactive and TDP1 cell CPT inconclusive.
For CCCC(=O)Nc1nnc(CC(=O)N2CCCC2)s1 the results were 12-LOX inh inactive, TDP1 cell noCPT inactive, Gal4-VP16 FLuc inactive, ELG1 DNA repair inconclusive, RORgamma inh 1.3µM and TDP1 cell CPT inactive.
Screening CCOc1ccc(NS(=O)(=O)c2cc(NC(=O)c3cccc(C)c3)ccc2Cl)cc1 returned 12-LOX inh inconclusive, TDP1 cell noCPT inconclusive, Gal4-VP16 FLuc inactive, ELG1 DNA repair inconclusive, RORgamma inh inconclusive and TDP1 cell CPT 16µM.
For O=C(CCSCc1ccccc1Cl)NCCc1ccccc1 the results were 12-LOX inh inactive, TDP1 cell noCPT inactive and TDP1 cell CPT inactive.
Screening Cn1c(=O)c2c(nc(NCCNC(=O)c3ccco3)n2Cc2ccc(Cl)cc2Cl)n(C)c1=O returned 12-LOX inh inactive, TDP1 cell noCPT inconclusive, Gal4-VP16 FLuc inactive, ELG1 DNA repair inconclusive, RORgamma inh inactive and TDP1 cell CPT inconclusive.
For CC(=O)Oc1ccc2nc(/C=C/c3ccc(C=O)cc3)oc(=O)c2c1 the results were 12-LOX inh inactive, TDP1 cell noCPT inactive, ELG1 DNA repair inactive and TDP1 cell CPT inactive.
O=c1n(Cc2ccccc2Cl)c2sc3c(c2c2ncnn12)CCCC3 was read as 12-LOX inh inactive, TDP1 cell noCPT inconclusive, Gal4-VP16 FLuc inactive, ELG1 DNA repair inactive, RORgamma inh inactive and TDP1 cell CPT inconclusive.
CC(=O)c1c(CC(=O)O)[nH]n(-c2nc3ccccc3s2)c1=O was read as 12-LOX inh inconclusive, TDP1 cell noCPT inconclusive, Gal4-VP16 FLuc inactive, ELG1 DNA repair inconclusive, RORgamma inh inactive and TDP1 cell CPT inconclusive.
CCN(CC)CC(=O)c1c(C)n(C)c2ccc(OC)cc12 was read as 12-LOX inh 7.9µM, TDP1 cell noCPT inactive and TDP1 cell CPT inactive.
For COc1ccc(-n2nc(C(=O)NCC(=O)N3CCN(c4ccccn4)CC3)c3ccccc3c2=O)cc1Cl the results were 12-LOX inh inactive, TDP1 cell noCPT 12µM, Gal4-VP16 FLuc inactive, ELG1 DNA repair inactive, RORgamma inh inactive and TDP1 cell CPT 12µM.
`C=C1C(=O)OC2C[C@@]3(C)CCCC(C)C3=CC12` (stereo partly drawn) gave TDP1 cell noCPT 10µM, Gal4-VP16 FLuc inconclusive, RORgamma inh 10µM and TDP1 cell CPT inconclusive.
